Among all 390,000 compounds or so, about 4,000 (1%) were called active. Another 7% or so got no clear call; they are omitted. The call rests on the fitted dose curve; in most records, active means well fitted inhibition curve with a large enough effect; inconclusive means small, poorly fitted or top-dose-only effect, or another doubt; inactive means no such curve, though single readings can be large or run the other way. The full list was thinned out, with actives kept by preference.
Target: DNA polymerase iota (Homo sapiens) (UniProt Q9UNA4)
Sequence (Q9UNA4 whole entry, looked up): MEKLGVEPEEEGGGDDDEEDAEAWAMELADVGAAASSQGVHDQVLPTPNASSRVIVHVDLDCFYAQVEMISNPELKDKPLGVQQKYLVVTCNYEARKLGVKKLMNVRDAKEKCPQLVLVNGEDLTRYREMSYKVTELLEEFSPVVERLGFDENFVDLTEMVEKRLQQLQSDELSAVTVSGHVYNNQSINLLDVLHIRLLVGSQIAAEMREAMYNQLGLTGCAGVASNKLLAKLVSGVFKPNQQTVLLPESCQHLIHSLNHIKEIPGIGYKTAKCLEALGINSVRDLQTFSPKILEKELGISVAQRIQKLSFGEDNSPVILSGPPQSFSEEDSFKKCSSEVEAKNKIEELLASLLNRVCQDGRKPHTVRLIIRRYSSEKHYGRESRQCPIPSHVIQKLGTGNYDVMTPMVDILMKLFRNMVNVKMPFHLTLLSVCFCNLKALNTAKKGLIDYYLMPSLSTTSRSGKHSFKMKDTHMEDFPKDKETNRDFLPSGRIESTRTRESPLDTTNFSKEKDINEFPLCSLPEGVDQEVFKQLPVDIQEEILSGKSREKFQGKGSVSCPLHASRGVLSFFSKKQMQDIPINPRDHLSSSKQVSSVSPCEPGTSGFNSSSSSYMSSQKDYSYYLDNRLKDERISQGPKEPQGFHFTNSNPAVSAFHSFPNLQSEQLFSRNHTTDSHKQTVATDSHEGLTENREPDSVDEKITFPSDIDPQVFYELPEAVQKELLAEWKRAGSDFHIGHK
Test: qHTS for Inhibitors of Polymerase Iota
Settings: Pol iota fluorescent replication assay, 10 min; series mostly up to 115 µM; activity, negative = inhibition: at the top concentration
Procedure, shortened: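 Pol iota at 10 nM preincubated 15 min with compounds at room temperature; reaction started with fluorescent substrate, 50 nM final. Fluorescence read kinetically at 0 and 10 min; buffer-only wells as negative control.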
Potency means the concentration at half of the fitted maximal effect.

activity, negative = inhibition, inactive:
CCOC(=O)N1CCC(N2Cc3cccc(C(=O)Nc4c(C)cccc4CC)c3C2=O)CC1 19.9%
Cc1ccc(Cn2cnc3c(cnn3C(C)(C)C)c2=O)c(F)c1 9.41%
COc1ccccc1CNc1nccn(-c2ccc(F)cc2)c1=O 23%
Cc1ccc(C)c2sc(NC(=O)c3ccc(S(=O)(=O)N4CCCC4)cc3)nc12 13.9%
Cc1c(CCO)sc[n+]1CC(=O)c1ccc2ccccc2c1 5.31%
O=C(NCc1ccco1)c1nc2ncccn2n1 3.64%
COc1cc(OC)c(OC)cc1/C=C1\C=Cc2ccccc21 5.35%
O=C(COC(=O)/C=C/c1cccc(Cl)c1)NCCc1ccccc1 17.7%
COc1ccccc1CNC(=O)CS(=O)(=O)c1cccc2nsnc12 1.49%
O=C(CN1C(=O)c2cccc3cccc(c23)C1=O)N1CCCCC1 27.2%
COc1cccc(CNC(=O)c2ccc3c(c2)sc2nc(-c4cccc(OC)c4)cn23)c1 1.33%
CCOc1n[nH]c(-c2ccccc2)n1 23%
COC(=O)CN1C(=O)N/C(=C/c2ccc(OC)c(C)c2OC)C1=O 76.4%
CCc1nc2cccnc2n1-c1ccc(CC(=O)Nc2c(C)cccc2C)cc1 7.57%
Cc1ccc(N2C(=O)S/C(=C/c3cn(C)c4ccccc34)C2=O)cc1 40.9%
CN(N=O)c1ccc(C=C2c3ccccc3-c3ccccc32)cc1 -8.63%
CCOC(=O)c1cccc(NC(=O)c2cc(S(=O)(=O)N3CCCC(C)C3)cn2C)c1 (stereo not given) 3.29%
Cc1cc(C)cc(NS(=O)(=O)c2ccc3[nH]cc(C(=O)N4CCCCC4)c(=O)c3c2)c1 -3.74%
Cc1ccc(Cl)cc1N1CCN(C(=O)C2CCC(CNS(=O)(=O)c3cccs3)CC2)CC1 (stereo not given) 4.99%
COC(=O)c1cc(NC(=O)c2sc3ccccc3c2Cl)cc(C(=O)OC)c1 8.39%
CCNC(=O)c1sccc1-n1cccc1 -2.91%
CCOC(=O)C/C(C)=N\Nc1ccc([N+](=O)[O-])cc1[N+](=O)[O-] -3.02%
O=C(c1ccc2c(c1)N(Cc1ccccc1)C(=O)c1ccccc1S2(=O)=O)N1CCCC1 10.1%
COc1ccc(/C=C/C(=O)NC(=S)N2CCCC(C(N)=O)C2)cc1 (stereo not given) -20.3%
CC1CCCN(c2nc3c(S(=O)(=O)c4ccc(C(C)C)cc4)nnn3c3ccsc23)C1 (stereo not given) 28.7%
O=C(Nc1cccc(-c2nc3ccccc3o2)c1)c1cccc(Br)c1 7.05%
COc1cc2nc(SCC(=O)Nc3ccccc3F)n3nc(-c4ccccc4)nc3c2cc1OC -24.9%
Cc1ccc(CN(C(=O)c2ccccc2[N+](=O)[O-])c2ccccn2)cc1 8.51%
Cc1ccsc1C(=O)OCC(=O)NCCc1ccccc1 31.7%
COc1ccc(NC(=O)CSc2nc(NS(=O)(=O)c3ccc(C)cc3)cc(=O)[nH]2)cc1 8.29%
O=C(Nc1ccc(Cl)cc1)c1cnn2c1NC(=C1CC1)C=C2C(F)F 2.31%
COc1ccc(CCNC(=O)c2c3c(nc4ccccc24)C(=O)N(C2CCCCC2)C3)cc1OC 8.03%
CCCCC(=O)OC1=CN(Cc2ccccc2)S(=O)(=O)c2ccccc21 2.75%
COC(=O)c1ccc(NC(=O)CCc2c(C)nn(-c3ccc(N4CCCC4)nn3)c2C)cc1 3.11%
COc1ccc(NS(=O)(=O)c2cc3c4c(c2)CC(=O)N4CCC3)cc1Cl -8.67%
Cc1cccc(OCC(=O)NCCNC(=O)c2cccnc2)c1 -19.7%
COc1ccc(C2Nc3ccc(NC(=O)COC(C)=O)cc3C(=O)N2Cc2ccccc2)cc1COc1ccc(NC(C)=O)cc1 (stereo not given) 15.4%
CCCS(=O)(=O)Nc1cccc(-c2cn3ccsc3n2)c1 0.928%
CCOc1ccc(NC(=O)CSc2nnc3c(n2)[nH]c2ccc(S(=O)(=O)N4CCOCC4)cc23)cc1 10%
COc1cc(/C=C/C(=O)OCC(=O)NC(=O)NCc2ccccc2)ccc1OCC#N -6.58%
O=C(CN1CCSc2ccccc21)N1CCN(c2ccccc2)CC1 5.88%
Cc1ccc(S(=O)(=O)N2CCCc3cc(NS(=O)(=O)c4cc(C)ccc4C)ccc32)cc1 12.8%
O=C(COC(=O)c1ccccc1OCCOc1ccccc1)Nc1cccc(Br)c1 -0.106%
COc1cccc(NC(=O)c2ccc3nc(CCc4ccccc4)oc3c2)c1 0.161%
O=[N+]([O-])c1cc(-c2nc(-c3ccccc3)no2)ccc1NCc1ccco1 -8.87%
Cc1nn2c3cc(N4CCOCC4)ccc3nc2c2ccccc12 32.7%
Cc1ccc2c(=O)c(C(=O)c3cccc(Cl)c3)cn(CC(=O)NCc3ccccc3)c2n1 -2.34%

Potency, active:
CCc1ccc(NC(=O)C2CCCN2S(=O)(=O)c2ccc3nc(-c4ccccc4)[nH]c3c2)cc1 (stereo not given) 89.1 µM
Cc1ccc(C)c(Nc2nnc(-c3ccc(C)c(S(=O)(=O)N4CCCCC4)c3)c3ccccc23)c1 89.1 µM
CCOc1ccc(NC(=O)c2ccc(NC(=O)COC(=O)c3ccc(NC(=O)CC#N)cc3)cc2)cc1 8.91 µM
CCc1nnc(NC(=O)Cc2cccs2)s1 11.2 µM
c1ccc(CSc2nnc(-c3ccco3)c(-c3ccco3)n2)cc1 7.94 µM
CCc1ccc2nc3sc(C(=O)Nc4nnc(CC)s4)c(N)c3cc2c1 22.4 µM
COC(=O)c1ccc(COc2ccc(/C=C/C(=O)c3ccc(OC)c(CSCC(=O)O)c3)cc2OC)cc1 20 µM
CC(=O)Oc1cccc(N2C(=O)CC(Nc3ccc(N4CCOCC4)cc3)C2=O)c1 (stereo not given) 20 µM
COc1ccc2[nH]c(C(=O)N/N=C/c3cc(OC)c(OC)c(OC)c3)cc2c1 17.8 µM
O=c1[nH]n(-c2ccc([N+](=O)[O-])cc2)c(=O)c2ccccc12 10 µM
CON(C)S(=O)(=O)c1ccc2c(c1)NC(=O)C1CCCN21 (stereo not given) 22.4 µM
O=C(c1[nH]ncc1-c1ccc(Cl)cc1)C1CO1 (stereo not given) 56.2 µM
O=C1COc2c1ccc(O)c2O 17.8 µM

— PubChem BioAssay AID588590 (National Center for Advancing Translational Sciences (NCATS), 2011)
